Consider seven compounds from PubChem BioAssay (EPA / NIEHS).

Read-out in test [1]: TIMP metallopeptidase inhibitor 1 (TIMP1), TIMP1 (gene 7076)
In words: BSK_hDFCGF_TIMP1: BioMAP Diversity Plus: hDFCGF Assay for TIMP metallopeptidase inhibitor 1 (TIMP1) Biomarker Activity (AID 2283062). As to conditions: primary human foreskin fibroblasts; actives raise or lower the signal. Put shortly:
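Bidirectional curve fitting against DMSO baseline yielded this endpoint, based on ELISA detection of TIMP-1 in primary human foreskin fibroblasts exposed to compound for 24 h.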

Read-out in test [2]: Monokine induced gamma interferon (MIG), CXCL9 (gene 4283)
Briefly: BSK_hDFCGF_MIG: BioMAP Diversity Plus: hDFCGF Assay for Monokine induced gamma interferon (MIG) Biomarker Activity (AID 2283063). As to conditions: primary human foreskin fibroblasts; actives raise or lower the signal. Put shortly:
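Endpoint derived by bidirectional fitting relative to DMSO; MIG quantified via ELISA in primary human foreskin fibroblasts harvested 24 h after dosing.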

Read-out in test [3]: Matrix Metallopeptidase 1 (MMP1), MMP1 (gene 4312)
In words: BSK_hDFCGF_MMP1: BioMAP Diversity Plus: hDFCGF Assay for Matrix Metallopeptidase 1 (MMP1) Biomarker Activity (AID 2283064). The settings on record: primary human foreskin fibroblasts; actives raise or lower the signal. A digest of the protocol: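 Primary human foreskin fibroblasts in the hDFCGF system were dosed with test chemical, and MMP1 was measured by ELISA 24 h later. Values come from bidirectional curve fitting against the DMSO baseline.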

Read-out in test [4]: Vascular cell adhesion molecule 1 (VCAM1), VCAM1 (gene 7412)
In words: BSK_hDFCGF_VCAM1: BioMAP Diversity Plus: hDFCGF Assay for Vascular cell adhesion molecule 1 (VCAM1) Biomarker Activity (AID 2283065).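 On AC50: VCAM-1 protein level quantified by ELISA after 24 h chemical exposure.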 As to conditions: primary human foreskin fibroblasts; actives raise or lower the signal. Put shortly: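 Measured after 24 h chemical treatment of primary human skin fibroblasts, VCAM-1 was detected by ELISA and concentration-response analysed in both directions versus DMSO vehicle.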

Read-out in test [5]: Plasminogen activator inhibitor-1 (PAI1), SERPINE1 (gene 5054)
In words: BSK_hDFCGF_PAI1: BioMAP Diversity Plus: hDFCGF Assay for Plasminogen activator inhibitor-1 (PAI1) Biomarker Activity (AID 2283066). As to conditions: primary human foreskin fibroblasts; actives raise or lower the signal. Put shortly: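 Primary dermal fibroblasts (human foreskin), hDFCGF system; compound 24 h; PAI-1 by ELISA; bidirectional fit vs DMSO control.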

Read-out in test [6]: Intercellular Adhesion Molecule 1 (ICAM1), ICAM1 (gene 3383)
In words: BSK_KF3CT_ICAM1: BioMAP Diversity Plus: KF3CT Assay for Intercellular Adhesion Molecule 1 (ICAM1) Biomarker Activity (AID 2283067). The settings on record: primary human keratinocytes with fibroblasts; actives raise or lower the signal. Put shortly:
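Bidirectional curve fitting against a DMSO baseline was applied to ICAM-1 ELISA signal from primary human skin co-cultures harvested 24 h after treatment, with SRB staining of parallel wells for overt cytotoxicity.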

Read-out in test [7]: Interferon-gamma inducible Protein 10 (IP10), CXCL10 (gene 3627)
Briefly: BSK_KF3CT_IP10: BioMAP Diversity Plus: KF3CT Assay for Interferon-gamma inducible Protein 10 (IP10) Biomarker Activity (AID 2283068). The settings on record: primary human keratinocytes with fibroblasts; actives raise or lower the signal. Put shortly: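 ELISA read-out of IP-10 after 24 h chemical dosing of human skin primary co-culture (keratinocytes, foreskin fibroblasts). Gain or loss of signal relative to DMSO, bidirectional curve fit.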

Test [8] in a line: BSK_KF3CT_SRB: Viability Assessment in the BioMAP Diversity Plus: KF3CT Assay (AID 2283069).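 Further: total protein by sulforhodamine B staining as a cytotoxicity measure; read 24 h after compound addition.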 As to conditions: primary human keratinocytes with fibroblasts. A digest of the protocol:
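Human primary keratinocyte plus foreskin fibroblast co-culture exposed to chemicals for 24 h. Total protein measured by 0.1% sulforhodamine B staining after 10% TCA fixation, read at 560 nm; bidirectional fitting versus DMSO baseline.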

Read-out in test [9]: Interleukin-1 alpha (IL1a), IL1A (gene 3552)
Briefly: BSK_KF3CT_IL1a: BioMAP Diversity Plus: KF3CT Assay for Interleukin-1 alpha (IL1a) Biomarker Activity (AID 2283070). The settings on record: primary human keratinocytes with fibroblasts; actives raise or lower the signal. Put shortly:
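Human keratinocyte plus foreskin fibroblast primary co-culture, sampled 24 h after chemical dosing. IL-1a measured by ELISA; responses fitted bidirectionally against DMSO baseline (negative control), so gain or loss of signal both count.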

Read-out in test [10]: TIMP metallopeptidase inhibitor 2 (TIMP2), TIMP2 (gene 7077)
Briefly: BSK_KF3CT_TIMP2: BioMAP Diversity Plus: KF3CT Assay for TIMP metallopeptidase inhibitor 2 (TIMP2) Biomarker Activity (AID 2283071). As to conditions: primary human keratinocytes with fibroblasts; actives raise or lower the signal. A digest of the protocol: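 Cells: human keratinocytes co-cultured with foreskin fibroblasts. Treat with chemical, 24 h. Measure TIMP-2 by ELISA; fit curves bidirectionally vs DMSO baseline.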

Read-out in test [11]: Transforming growth factor beta 1 (TGFb1), TGFB1 (gene 7040)
In words: BSK_KF3CT_TGFb1: BioMAP Diversity Plus: KF3CT Assay for Transforming growth factor beta 1 (TGFb1) Biomarker Activity (AID 2283072). The settings on record: primary human keratinocytes with fibroblasts; actives raise or lower the signal. Put shortly:
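Primary human skin cells (keratinocytes, foreskin fibroblasts) were co-cultured, exposed to test chemical and sampled at 24 h. TGF-b1 levels were measured by ELISA and fitted bidirectionally relative to DMSO.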

Read-out in test [12]: C-C motif chemokine 2 (Homo sapiens) (UniProt P13500)
Briefly: BSK_KF3CT_MCP1: BioMAP Diversity Plus: KF3CT Assay for Monocyte Chemoattractant Protein 1 (MCP1/CCL2) Biomarker Activity (AID 2283073). The settings on record: primary human keratinocytes with fibroblasts; actives raise or lower the signal. Put shortly:
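Biomarker MCP-1 is measured by ELISA in primary human keratinocytes co-cultured with foreskin fibroblasts, 24 h after chemical treatment; DMSO serves as the negative control and activity baseline.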

Read-out in test [13]: Matrix Metallopeptidase 9 (MMP9), MMP9 (gene 4318)
Briefly: BSK_KF3CT_MMP9: BioMAP Diversity Plus: KF3CT Assay for Matrix Metallopeptidase 9 (MMP9) Biomarker Activity (AID 2283074). The settings on record: primary human keratinocytes with fibroblasts; actives raise or lower the signal. Put shortly:
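Keratinocyte plus foreskin fibroblast human primary skin co-culture was dosed with chemical and MMP-9 was quantified by ELISA 24 h later. Bidirectional curve fitting used DMSO as negative control and activity baseline.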

Read-out in test [14]: urokinase plasminogen activator (uPA), PLAU (gene 5328)
In words: BSK_KF3CT_uPA: BioMAP Diversity Plus: KF3CT Assay for urokinase plasminogen activator (uPA) Biomarker Activity (AID 2283075). The settings on record: primary human keratinocytes with fibroblasts; actives raise or lower the signal. Put shortly: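 Human keratinocyte plus foreskin fibroblast primary co-culture exposed to chemical for 24 h. uPA levels were quantified by ELISA, and activity was fitted bidirectionally against a DMSO negative-control baseline.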

Read-out in a further test: CD40, CD40 (gene 958)
Briefly: BSK_LPS_CD40: BioMAP Diversity Plus: LPS Assay for CD40 Biomarker Activity (AID 2283076). The settings on record: primary human HUVEC with PBMC; actives raise or lower the signal. Put shortly:
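Using a multiplexed primary human co-culture (umbilical vein endothelium plus PBMC), CD40 was read by ELISA 24 h after dosing, with cytotoxicity tracked by sulforhodamine B staining of parallel cultures and activity fitted bidirectionally versus DMSO.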

Read-out in test [15]: E-selectin (Homo sapiens) (UniProt P16581)
In words: BSK_LPS_Eselectin: BioMAP Diversity Plus: LPS Assay for Eselectin Biomarker Activity (AID 2283077). The settings on record: primary human HUVEC with PBMC; actives raise or lower the signal. A digest of the protocol:
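Dose chemical onto LPS-driven HUVEC/PBMC co-culture; after 24 h, run ELISA for E-selectin; fit up- and down-going responses relative to DMSO control.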

Read-out in test [16]: Interleukin-8 (IL8), CXCL8 (gene 3576)
Briefly: BSK_LPS_IL8: BioMAP Diversity Plus: LPS Assay for Interleukin-8 (IL8) Biomarker Activity (AID 2283078). As to conditions: primary human HUVEC with PBMC; actives raise or lower the signal. A digest of the protocol:
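In this LPS system, chemical-treated human umbilical vein endothelium/PBMC co-cultures were harvested at 24 h for IL-8 ELISA.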

Test [17] is described as follows: BSK_LPS_SRB: Viability Assessment in the BioMAP Diversity Plus: LPS Assay (AID 2283079).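 Further: total protein by sulforhodamine B absorbance as a cytotoxicity measure; measured one day after compound addition.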 As to conditions: primary human HUVEC with PBMC. A digest of the protocol:
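Cytotoxicity endpoint in human endothelial–PBMC co-culture: 24 h exposure, then SRB (0.1%) staining, 560 nm read.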

Read-out in test [18]: Interleukin-1 alpha (IL1a), IL1A (gene 3552)
In words: BSK_LPS_IL1a: BioMAP Diversity Plus: LPS Assay for Interleukin-1 alpha (IL1a) Biomarker Activity (AID 2283080). As to conditions: primary human HUVEC with PBMC; actives raise or lower the signal. A digest of the protocol: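 Primary human HUVEC and PBMC co-culture stimulated with LPS is dosed and harvested at 24 h. Both increases and decreases in ELISA-measured IL-1a are scored relative to DMSO.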

Read-out in test [19]: Monocyte Chemoattractant Protein-1 (MCP1), CCL2 (gene 6347)
Briefly: BSK_LPS_MCP1: BioMAP Diversity Plus: LPS Assay for Monocyte Chemoattractant Protein-1 (MCP1) Biomarker Activity (AID 2283081).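 Further: secreted MCP-1 protein quantified by ELISA in culture supernatant.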 As to conditions: primary human HUVEC with PBMC; actives raise or lower the signal. Put shortly: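 Values derive from bidirectional fitting against DMSO of ELISA-measured MCP-1 in a human primary endothelial and mononuclear cell co-culture, 24 h after chemical addition under LPS activation.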

Broadly, the AC50 is the concentration giving half of the maximal activity seen.

Active and inactive are the calls of the source. How the source made its calls: active means hit-call score of the fitted dose curve at least 0.9, where 1 is the maximum; inactive means score below 0.9.

Chain of E-selectin (Homo sapiens) (P16581 whole entry, looked up): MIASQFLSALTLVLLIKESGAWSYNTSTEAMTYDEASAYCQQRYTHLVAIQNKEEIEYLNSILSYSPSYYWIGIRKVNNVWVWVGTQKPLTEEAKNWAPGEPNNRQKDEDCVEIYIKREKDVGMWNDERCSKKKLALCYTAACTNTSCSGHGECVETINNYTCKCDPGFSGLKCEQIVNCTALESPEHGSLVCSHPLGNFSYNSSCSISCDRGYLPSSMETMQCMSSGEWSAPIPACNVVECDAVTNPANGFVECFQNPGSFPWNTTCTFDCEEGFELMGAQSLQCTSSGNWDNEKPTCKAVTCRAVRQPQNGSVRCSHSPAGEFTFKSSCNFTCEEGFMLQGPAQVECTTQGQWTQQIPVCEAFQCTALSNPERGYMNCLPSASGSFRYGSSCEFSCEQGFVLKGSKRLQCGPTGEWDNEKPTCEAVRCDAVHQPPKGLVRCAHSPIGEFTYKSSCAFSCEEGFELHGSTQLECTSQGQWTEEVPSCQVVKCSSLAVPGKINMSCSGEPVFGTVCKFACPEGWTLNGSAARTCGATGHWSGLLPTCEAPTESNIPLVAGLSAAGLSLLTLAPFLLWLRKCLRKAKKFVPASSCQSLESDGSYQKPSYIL

Turning to `CC(C)(OOC(C)(C)c1ccccc1)c1ccccc1`, the result in [1], in test [6], in test [7], in [8], in test [9] and in test [10] was inactive. The result in test [11], in [12], in test [13] and in [14] was inactive. Also, the AC50 was 20 µM (active) in [2]; 38.1 µM (active) in test [3]; 28.8 µM (active) in [4]; 15.4 µM (active) in test [5]; 34.6 µM (active) with CD40, CD40 (gene 958); 34 µM (active) in [15]. Also, the AC50 is 30.1 µM (active) in test [16], 36.8 µM (active) in [17], 29.2 µM (active) in test [18] and 30.4 µM (active) in [19].
Take `CCN(CC)N=O`: the result in test [1], in test [2], in test [3], in test [4], in test [5] and in [6] was inactive. Further, the outcome in test [7], in test [8], in [9], in test [10], in [11] and in [12] was inactive. Further, the outcome in test [13] was “inactive”; in test [14], “inactive”; with CD40, CD40 (gene 958), “inactive”; in test [15] it was “inactive”; in test [16], “inactive”; in [17], “inactive”. Further, in [18], the outcome was inactive.
Consider `C1=Cc2cccc3cccc1c23`, for which the outcome in [1], in [2], in test [3], in test [4], in test [5] and in test [6] was inactive. Moreover, the outcome in [7], in test [8], in [9], in test [10], in test [11] and in test [12] was inactive. For the same compound, the outcome is “inactive” in test [13]; “inactive” in test [14]; “inactive” with CD40, CD40 (gene 958); “inactive” in test [15]; “inactive” in test [16]; “inactive” in test [17]. In test [18], the result was inactive.
As for `Nc1cc(Cl)cc(C(=O)O)c1Cl`, the result in [1], in test [2], in [3], in test [4], in [5] and in [6] was inactive. Moreover, the outcome in test [7], in test [8], in [9], in test [10], in test [11] and in [12] was inactive. Moreover, the outcome in test [13] was “inactive”; in test [14] it was “inactive”; with CD40, CD40 (gene 958), “inactive”; in [15] it was “inactive”; in [16] it was “inactive”; in test [17], “inactive”. Further, the outcome in test [18] was inactive.
`CCOc1cccc(C2(N3CCN(c4ccccc4)CC3)CCC(C)CC2)c1` (centres undefined): the result in test [1], in test [2], in [3], in test [4], in test [5] and in test [6] was inactive. In addition, the result in [7], in test [8], in [9], in test [10], in test [11] and in test [12] was inactive. For the same compound, the outcome was “inactive” in test [13]; “inactive” in [14]; “inactive” with CD40, CD40 (gene 958); “inactive” in test [15]; “inactive” in test [16]; “inactive” in test [17]. In test [18], the outcome was inactive.
`CN(C)c1ccc(C(=O)c2ccc(N(C)C)cc2)cc1`: the result in test [1], in test [2], in test [3], in [4], in test [5] and in test [6] was inactive. Moreover, the outcome in [7], in [8], in [9], in test [10], in test [12] and in test [13] was inactive. Moreover, the outcome in test [14], in [15] and in test [18] was inactive. Besides, the AC50 in test [11] is 5.11 µM (active); with CD40, CD40 (gene 958), 17 µM (active); in test [16], 6.12 µM (active); in test [17] it was 13.4 µM (active).
Regarding `CCN(CC)CCO`, the outcome in [1], in [2], in test [3], in test [4], in [5] and in [6] was inactive. The outcome in test [7], in [8], in [9], in test [10], in test [11] and in [12] was inactive. For the same compound, the outcome is “inactive” in test [13]; “inactive” in test [14]; “inactive” in the test with CD40, CD40 (gene 958); “inactive” in [15]; “inactive” in test [16]; “inactive” in test [17]. Also, the result in [18] was inactive.
